# Assay outcomes: PubChem, Sanford-Burnham Center for Chemical Genomics
# Compounds with a hit are over-represented: about 3% of the library has one in this group of screens.
# SENP8 block-1 = SENP8 (human) protease inhibition | AID 602440 | 360,000 tested, 0.64% active | Q96LD8 | recombinant SENP8, Nedd8 substrate fluorescence | inhibition, % at 20 µM; in the data active = inhibition mostly above about 40%, no sharp cut-off; inactive = mostly below about 27%
# SENP6 block = blocks the human protease SENP6 | 330,000 tested, 1.8% active | Recombinant SENP6 catalytic domain, aminoluciferin luminescence | AID 2599 | inhibition, % at 10 µM | Q9GZR1;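 active = inhibition above about 50% at the single tested dose, limit read from the data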;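 note: plate controls were DMSO wells with enzyme for no effect and DMSO wells lacking enzyme for full effect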
# Target sequence (Q9GZR1 628-1112 limits assumed): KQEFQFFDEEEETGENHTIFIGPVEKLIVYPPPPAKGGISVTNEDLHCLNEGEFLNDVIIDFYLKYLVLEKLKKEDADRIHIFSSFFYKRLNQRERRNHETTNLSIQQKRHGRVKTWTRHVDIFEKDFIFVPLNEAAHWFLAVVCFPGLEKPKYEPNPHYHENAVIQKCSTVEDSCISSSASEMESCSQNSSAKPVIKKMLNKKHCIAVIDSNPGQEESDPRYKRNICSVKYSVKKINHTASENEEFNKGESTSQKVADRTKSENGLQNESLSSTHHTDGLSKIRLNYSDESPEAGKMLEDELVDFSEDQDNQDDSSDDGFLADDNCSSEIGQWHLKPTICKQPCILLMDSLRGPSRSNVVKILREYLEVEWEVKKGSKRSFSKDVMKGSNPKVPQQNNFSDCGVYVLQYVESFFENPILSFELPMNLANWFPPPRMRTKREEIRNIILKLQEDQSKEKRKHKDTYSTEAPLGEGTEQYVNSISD
# PPC-1+TRAIL kill = compounds killing PPC-1 cancer cells with TRAIL present (potentiator screen, no TRAIL-free arm); 220,000 tested, 0.41% active; cell killing (% activity), % at 4 µM or 5 µM; AID 1443; PPC-1 cells + TRAIL, ATPLite viability luminescence;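 active = cell killing above 50% in the first pass at 4 µM, then a duplicate retest at 5 µM averaging 50% or more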;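 note: plate controls were cells with TRAIL plus DMSO for no effect and medium-only wells lacking cells for full effect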
# C8 TRAIL sens = sensitizes caspase-8 expressing cells to TRAIL; NB7+C8 cells + TRAIL, ATPlite viability luminescence; inhibition (viability loss, TRAIL sensitization), % at 10 µM; 360,000 tested, 1% active;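 active = compounds causing at least 50% loss of cell viability in the single-dose screen, relative to plate controls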
# SENP7 inh = blocks the human protease SENP7; Q9BQF6; recombinant SENP7, Z-RLRGG-aminoluciferin luminescence, 40 min; inhibition, % at 5 µM; 330,000 tested, 1.5% active;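 active = inhibition above about 50% at the single test dose, limit read from the data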;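 note: plate controls were DMSO with enzyme for no effect and no enzyme buffer wells for full effect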
# SENP8 block-2 = inhibitors of human SENP8 protease; 330,000 tested, 1.2% active; Q96LD8; inhibition, % at 10 µM; purified SENP8, Z-RLRGG-aminoluciferin cleavage, luminescence; AID 2540; in the data active = inhibition above about 50%
# SENP8 confirm = human SENP8 inhibition, confirmed; shares compounds with SENP7 inh; 6,200 tested, 40% active; Recombinant SENP8, Z-RLRGG-aminoluciferin luminescence, 60 min; inhibition, % at 12.5 µM; AID 488912;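 active = mean inhibition across replicates above about 50%, limit read from the data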
# SENP6 conf = human SENP6 inhibition, confirmed; recombinant SENP6, Z-RLRGG-aminoluciferin luminescence; inhibition, % at 12.5 µM; 6,200 tested, 58% active; shares compounds with SENP7 inh
# SENP7 confirm = human SENP7 inhibition, confirmed; shares compounds with SENP7 inh; recombinant SENP7, Z-RLRGG-aminoluciferin luminescence, 40 min; inhibition, % at 12.5 µM; 6,200 tested, 69% active
# Casp3 SENP sel = caspase-3 inhibition (SENP selectivity assay); shares compounds with SENP7 inh; purified caspase-3, Z-DEVD-aminoluciferin luminescence, 60 min; inhibition, % at 12.5 µM; 6,200 tested, 60% active; AID 488918;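 active = mean inhibition above about 50%, limit read from the data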;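 note: plate controls were enzyme with DMSO for no effect and wells without caspase-3 for full effect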
# Luc interf = luminescence interference (SENP counter-screen); shares compounds with SENP7 inh; 6,200 tested, 39% active; Pre-incubated SENP8/Z-RLRGG-aminoluciferin, luciferase luminescence interference; AID 488919; inhibition, % at 12.5 µM;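 active = mean inhibition above about 50% when retested at one dose, limit read from the data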;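 note: plate controls were DMSO wells with completed reaction for no effect and substrate without enzyme for full effect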
# An asterisk follows results filed as active; i = inactive; . = no result shown.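 Rule for the calls, unless noted: active = mean inhibition above about 50% in the one-dose retest (limit read from the data); inactive = the rest.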
SMILES,SENP8 block-1,SENP6 block,PPC-1+TRAIL kill,C8 TRAIL sens,SENP7 inh,SENP8 block-2,SENP8 confirm,SENP6 conf,SENP7 confirm,Casp3 SENP sel,Luc interf
Cc1ccc(N2C(=O)c3ccc(N)cc3C2=O)cc1C,-88,65*,-4,7,51*,40,63*,60*,86*,54*,63*
COc1ccc2cc(-c3cccnc3)ncc2c1,-154,53*,.,32,58*,40,38,38,81*,73*,62*
Cc1cc(/N=C/N(C)C)on1,12,-2,18,-15,7,6,.,.,.,.,.
Cc1cc(C(=O)NNC(=S)Nc2ccccc2)nn1C,18,-22,15,-25,-3,-7,.,.,.,.,.
CCn1c(SCC(=O)N(C)CC(=O)Nc2ccc(OC)cc2)nnc1-c1ccco1,-5,-18,.,-4,12,-3,.,.,.,.,.
CC(=O)NC(CC(=O)OCC(=O)N1CCc2ccccc21)c1ccccc1 (stereo not given),13,1,.,-6,-8,0,.,.,.,.,.
Cc1ccc(S(=O)(=O)Nc2ccc(Br)cc2C(NCC(=O)O)c2ccccc2)cc1 (stereo not given),13,-14,7,-22,3,2,.,.,.,.,.
CC1=NN(c2ccc(Br)cc2)C(=O)/C1=C/c1cccs1,43*,75*,-5,-5,70*,1,-28,-14,-7,-10,-9
COc1cc(SC)ccc1C(=O)N1CCN(Cc2ccc3c(c2)OCO3)CC1,4,4,.,6,-2,-7,.,.,.,.,.
COc1cc(C=C2C(=O)c3ccccc3C2=O)cc(OC)c1,11,3,-5,12,4,-5,.,.,.,.,.
C=CCOc1ccc(/C=C2/C(=N)N3N=C(CC(=O)N4CCCC4)SC3=NC2=O)cc1OC,3,11,.,14,0,3,.,.,.,.,.
CCC(=O)Nc1cc(C)c(NC(=O)c2ccco2)cn1,18,-7,12,2,1,-1,.,.,.,.,.
Nc1nc(SCC(=O)Nc2ccc([N+](=O)[O-])cc2)[nH]c(=O)c1NC(=O)c1ccc(Br)o1,9,-2,.,6,-6,-8,.,.,.,.,.
NC(=O)c1ccsc1NC(=O)c1ccc(S(=O)(=O)N2CCCCC2)cc1,-21,67*,8,35,50,58*,57*,72*,92*,56*,23
CCOc1ccc2nc(CN3CCN(Cc4ccsc4)C(CCO)C3)ccc2c1 (stereo not given),-39,4,2,3,-1,3,.,.,.,.,.
Cc1ccc(C)c(NC(=O)c2ccc3ccccc3n2)c1,24,97*,37,48,97*,91*,82*,16,35,67*,16
Cc1ccc(-c2nc3ccccc3[nH]2)s1,-483,97*,47,56*,97*,93*,96*,96*,100*,96*,95*
O=C(OCc1nc2ccccc2s1)c1ccccc1O,3,92*,16,1,86*,85*,89*,90*,98*,83*,74*
COc1cc(O)sc1C=Nc1ccc(Cl)cc1,-8,95*,13,-4,91*,82*,85*,87*,100*,84*,57*
CC(C)N(C(=O)COC(=O)c1cccnc1Cl)c1ccccc1,14,11,.,-1,2,3,.,.,.,.,.
C=CC[C@H](CC(=O)NCCO)C(=O)NC[C@@H](OC(=O)[C@H](CC=C)CC(=O)OC(C)(C)C)c1ccccc1,5,0,.,-8,9,1,.,.,.,.,.
CCOC(=O)C1(Cc2ccccc2)C(=O)Nc2ccccc21 (stereo not given),15,-15,.,8,-5,5,.,.,.,.,.
CSCCC(N=C(NS(=O)(=O)c1ccccc1)c1ccccc1)C(=O)O (stereo not given),24,-3,21,-12,0,6,.,.,.,.,.
COc1ccccc1C(=O)NCCOc1ccc(C(C)(C)C)cc1,-4,5,.,34,2,-2,.,.,.,.,.
CC(C)(C)OC(=O)N1CCC(c2c(C(=O)NCC3CCN(C4CCCC4)C3)cnn2-c2ccc(F)cc2)CC1 (stereo not given),22,-15,.,-7,56*,-11,-15,-10,-10,-3,-12
SMILES,SENP8 block-1,SENP6 block,PPC-1+TRAIL kill,C8 TRAIL sens,SENP7 inh,SENP8 block-2,SENP8 confirm,SENP6 conf,SENP7 confirm,Casp3 SENP sel,Luc interf
CCOC(=O)c1c(C)nc2c(c1-c1ccccc1)C(=O)CC(C)(C)C2,-106,-17,16,-9,2,-2,.,.,.,.,.
Nc1ccc(S(=O)(=O)Nc2nccc(/C=C/c3ccc(Cl)cc3Cl)n2)cc1,11,2,5,6,3,0,.,.,.,.,.
Cc1nc(Nc2nc3ccccc3o2)nc2c1CCC2,13,77*,25,38,72*,39,33,60*,86*,75*,8
O=C(Nc1cccc2[nH]c([C@H]3C[C@H](O)[C@@H](CO)O3)nc12)NC(c1ccccc1)c1ccccc1,9,.,.,0,.,.,.,.,.,.,.
COc1ccc2nc(NC(=O)c3ccc(F)cc3)sc2c1,-237,64*,.,20,90*,25,8,37,32,25,-1
O=C(Nc1ccc(OC(F)(F)F)cc1)Nc1cccc([N+](=O)[O-])c1,14,56*,28,41,24,28,8,26,72*,6,0
COc1ccccc1OCC(=O)NCC1CCCN(Cc2cnn(C)c2C)C1 (stereo not given),5,10,.,-32,2,-5,.,.,.,.,.
N#CCC(=O)Nc1nc(-c2ccc3c(c2)OCCO3)cs1,-1,89*,12,4,61*,82*,53*,67*,89*,68*,40
O=C(Nc1cccc(Cl)c1)c1ccc(OC(=S)N2CCOCC2)cc1,10,33,-2,36,79*,3,21,10,78*,47,1
CCc1ccccc1N1C(=O)C2C3C=CC(CC3)C2C1=O (stereo not given),8,-9,.,-2,6,3,.,.,.,.,.
COC(=O)Cc1ccc(NC(=O)c2ccc(Br)o2)cc1,11,51*,14,0,32,26,37,31,68*,70*,49
Cc1ccc(C(=O)Nc2nc3ccc(S(C)(=O)=O)cc3s2)o1,-235,-15,48,49,60*,33,56*,54*,84*,86*,64*
Oc1cc2ccccc2cc1-c1n[nH]c(=S)o1,-275,91*,14,16,75*,94*,98*,98*,101*,96*,96*
